Assay [1] in a line: qHTS assay for small molecule agonists of the p53 signaling pathway - cell viability (AID 651633; calls by dose curve;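 note: p53RE-bla HCT reporter cells with a stable beta-lactamase p53 reporter; series mostly up to about 83 µM; nearly all actives have a fitted effect of over 30% in size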). Put shortly: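 p53RE-bla cells, seeded at 4,000 per well and rested 5 h at 37 C/5% CO2, received compounds in DMSO for 16 h at 37 C. CellTiter-Glo was then added, and luminescence was read after 30 min at room temperature to gauge cytotoxicity.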
(In general: qHTS replaces the single test concentration by a dilution series.)

Assay [2] is described as follows: qHTS assay to test for compound auto fluorescence at 460 nm (blue) in HEK293 cells (AID 720678). Put shortly: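 Blue-channel (Ex/Em 405/460 nm) intensity measured in HEK293 cultures after overnight compound exposure at 37C; signal expressed relative to triamterene. Cells plated 2,000 per well in 10% dialyzed FBS medium and allowed 4-5 hr to attach.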
Assay [3] can be described thus: qHTS assay to test for compound auto fluorescence at 590 nm (red) in HEK293 cells (AID 720679). Put shortly:
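Red-channel autofluorescence (Ex/Em 540/590 nm; Rose Bengal sodium reference) was measured after overnight 37C, 5% CO2 exposure of attached HEK293 cells, 2,000 per well in medium with 10% dialyzed FBS.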

Assay [4] can be described thus: qHTS assay to test for compound auto fluorescence at 535 nm (green) in HEK293 cells (AID 720680).
For assay [5], the target named is Glucocorticoid receptor (Homo sapiens) (UniProt P04150). Put plainly: qHTS assay to identify small molecule agonists of the glucocorticoid receptor (GR) signaling pathway (AID 720691; active = well fitted activation curve with a large enough effect in the signal ratio in the repeat runs, not every such curve was filed as active; inconclusive = weak or mixed curves, or effect the other way; inactive = no such curve, though single readings can be large or run the other way; the % refers to the signal ratio). Put shortly:
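Compounds in DMSO, alongside positive controls, were added to GR-bla HeLa reporter cells and incubated 18 h at 37 C; GRE-driven beta-lactamase was detected by fluorescence after 2 h with FRET substrate at room temperature.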

Assay [6] is described as follows: qHTS assay for identifying genotoxic compounds that show differential cytotoxicity against isogenic chicken DT40 cell lines with known DNA damage response pathways - wild type cell line (AID 743012). Note: nearly all actives have a fitted effect of over 60% in size. Note: potency is the fitted concentration of half-maximal effect. Summed up: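 Viability of DNA repair-proficient chicken DT40 cells was assessed by CellTiter-Glo luminescence following 40 h compound exposure at 37 C/5% CO2.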
A short description of assay [7]: qHTS assay for identifying genotoxic compounds that show differential cytotoxicity against isogenic chicken DT40 cell lines with known DNA damage response pathways - Rev3 mutant cell line (AID 743014). Note: nearly all actives have a fitted effect of over 55% in size. Note: potency is the fitted concentration of half-maximal effect.
Assay [8] can be described thus: qHTS assay to identify small molecule antagonists of the thyroid receptor (TR) signaling pathway - cell viability counter screen (AID 743064). Note: nearly all actives have a fitted effect of over 50% in size. Note: potency is the fitted concentration of half-maximal effect. Put shortly:
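Counter screen for cytotoxicity: compound plus T3 (1 nM final) on GH3.TRE-Luc cells, 23.5 h at 37 °C, then fluorescence viability readout with CellTiter-Fluor.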

Assay [9] deals with Estrogen receptor (Homo sapiens) (UniProt P03372). Put plainly: qHTS assay to identify small molecule agonists of the estrogen receptor alpha (ER-alpha) signaling pathway using the BG1 cell line (AID 743079). Note: nearly all actives have a fitted effect of over 20% in size. Note: potency is the fitted concentration of half-maximal effect.
Sequence of Estrogen receptor (Homo sapiens) (P03372 whole entry, looked up): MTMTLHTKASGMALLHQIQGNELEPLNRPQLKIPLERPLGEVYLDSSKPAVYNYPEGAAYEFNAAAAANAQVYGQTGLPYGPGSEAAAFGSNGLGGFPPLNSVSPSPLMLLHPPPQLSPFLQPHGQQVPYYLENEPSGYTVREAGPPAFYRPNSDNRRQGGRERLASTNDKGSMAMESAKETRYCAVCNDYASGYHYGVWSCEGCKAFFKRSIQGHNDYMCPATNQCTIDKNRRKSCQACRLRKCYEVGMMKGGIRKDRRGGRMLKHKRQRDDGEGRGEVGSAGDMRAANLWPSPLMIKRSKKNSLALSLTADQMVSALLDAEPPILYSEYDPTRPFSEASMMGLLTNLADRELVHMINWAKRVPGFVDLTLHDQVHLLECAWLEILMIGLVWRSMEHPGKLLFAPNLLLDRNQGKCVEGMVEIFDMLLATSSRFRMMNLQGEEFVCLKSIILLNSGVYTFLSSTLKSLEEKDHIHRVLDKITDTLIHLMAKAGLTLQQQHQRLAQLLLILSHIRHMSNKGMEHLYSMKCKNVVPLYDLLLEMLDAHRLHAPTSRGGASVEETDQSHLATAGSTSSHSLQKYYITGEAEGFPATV
In assay [10] the target is Peroxisome proliferator-activated receptor gamma (Homo sapiens) (UniProt P37231). The assay can be described thus: qHTS assay to identify small molecule agonists of the peroxisome proliferator-activated receptor gamma (PPARg) signaling pathway (AID 743094; active = well fitted activation curve with a large enough effect in the signal ratio in the repeat runs, not every such curve was filed as active; inconclusive = weak or mixed curves, or effect the other way; inactive = no such curve, though single readings can be large or run the other way; the % refers to the signal ratio). Summed up: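 Agonism was assessed in a beta-lactamase reporter system, HEK293H cells with a stably integrated UAS-bla construct under PPARg control; the 17 h treatment at 37C preceded a 1 h room-temperature FRET substrate read.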
Sequence of Peroxisome proliferator-activated receptor gamma (Homo sapiens) (P37231 whole entry, looked up): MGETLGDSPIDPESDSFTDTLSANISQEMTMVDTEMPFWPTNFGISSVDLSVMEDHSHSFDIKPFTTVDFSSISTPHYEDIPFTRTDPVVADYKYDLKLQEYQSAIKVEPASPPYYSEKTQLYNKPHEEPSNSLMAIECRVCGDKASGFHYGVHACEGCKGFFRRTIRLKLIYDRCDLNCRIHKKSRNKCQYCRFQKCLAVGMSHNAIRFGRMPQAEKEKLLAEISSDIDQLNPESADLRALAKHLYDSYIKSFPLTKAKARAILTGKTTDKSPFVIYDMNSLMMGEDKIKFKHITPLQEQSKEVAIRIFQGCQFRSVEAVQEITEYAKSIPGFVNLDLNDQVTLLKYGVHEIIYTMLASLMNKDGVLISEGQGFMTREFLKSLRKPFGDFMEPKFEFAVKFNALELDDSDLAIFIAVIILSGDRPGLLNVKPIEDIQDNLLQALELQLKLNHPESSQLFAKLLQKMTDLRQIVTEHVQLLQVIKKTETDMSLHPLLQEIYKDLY

The target of assay [11] is Nuclear receptor subfamily 1 group I member 2 (Rattus norvegicus) (UniProt Q9R1A7). Put plainly: Rat pregnane X receptor (rPXR) activation by small molecules, qHTS assay (AID 1346983). Note: nearly all actives have a fitted effect of over 20% in size. Note: potency is the fitted concentration of half-maximal effect. The following applies: rPXR luciferase reporter cells, One-Glo luminescence, 24 h; max activation: stronger effect = higher value. Summed up:
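Cell-based rPXR luciferase reporter assay, 2,000 cells per well, rested 5hr at 37 C before compound addition in DMSO, then 24 hr at 37 C. One-Glo reagent was added and luminescence read after 30 min at room temperature.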

Assay [12] deals with Nuclear receptor subfamily 1 group I member 2 (Homo sapiens) (UniProt O75469). The assay can be described thus: CYP3A4 induction through human pregnane X receptor (PXR) by small molecules, qHTS assay (AID 1346984). Note: nearly all actives have a fitted effect of over 40% in size. Put shortly:
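Cells (DPX-2; HepG2 with PXR element plus CYP3A4-promoter luciferase) settled 5hr, then were treated 24hr at 37C. A 3hr, 3uM-final Luciferin-IPA step preceded luminescence measurement with One-Glo.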

The target is the same in assay [13]. The assay can be described thus: Human pregnane X receptor (PXR) activation by small molecules, qHTS assay (AID 1346985). Note: nearly all actives have a fitted effect of over 40% in size. Note: potency is the fitted concentration of half-maximal effect. Summed up: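 DPX-2 cells (HepG2 co-transfected with a PXR response element and a CYP3A4-promoter luciferase construct) were seeded at 2,000 per well, rested 5 hr at 37C, then exposed to DMSO-dissolved compounds for 24 hr. Activation was read as luciferase luminescence.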

Assay [14] is described as follows: qHTS assay to test for compound auto fluorescence at 590 nm (red) in HepG2 cell free culture (AID 720684). Put shortly:
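Ex 540 / Em 590 nm read of compound in cell-free MEM (10% FBS). Rose Bengal sodium reference.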

The target of assay [15] is Estrogen receptor (Homo sapiens) (UniProt P03372). Put plainly: qHTS assay to identify small molecule agonists of the estrogen receptor alpha (ER-alpha) signaling pathway (AID 743075; calls by dose curve;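 note: HEK293 GripTite cells with ER-alpha and UAS-driven beta-lactamase reporter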; note: potency is the fitted concentration of half-maximal effect).
Assay [16] in a line: qHTS assay to identify small molecule antagonists of the estrogen receptor alpha (ER-alpha) signaling pathway using the BG1 cell line (AID 743080; calls by dose curve;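 note: BG1 cells stimulated with 17beta-estradiol alongside compound; series mostly up to about 70 µM; nearly all actives have a fitted effect of over 25% in size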). Put shortly: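 Luciferase inhibition measured with ONE-Glo after 30 min at RT in BG1Luc4E2 cells given test compounds and 17beta-estradiol for 21.5 h at 37 C; CellTiter-Fluor viability read in the same wells beforehand.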
Assay [17] is described as follows: qHTS assay to identify small molecule that activate the aryl hydrocarbon receptor (AhR) signaling pathway - cell viability counter screen (AID 743086).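 Note: HepG2 liver cells carrying the AhR DRE luciferase reporter; series mostly up to about 70 µM; nearly all actives have a fitted effect of over 45% in size.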 Put shortly: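 HepG2-AhR-luc (HG2L7.5c1) cells, 4000/well, were preincubated 5 h at 37C, exposed to compound in qHTS format for 24 hr at 37C, then given CellTiter-Fluor for 30 min; viability was read as fluorescence in the reporter wells.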

The nature of assay [18]: qHTS assay for small molecule agonists of the p53 signaling pathway (AID 651631; calls by dose curve; note: nearly all actives have a fitted effect of over 15% in size). Summed up:
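Stably transfected HCT-116 cells (beta-lactamase behind p53 response elements) get compounds after a 5 h settling period; 16 h later at 37 °C, FRET substrate is loaded and fluorescence read after 2 h.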

Assay [19] can be described thus: qHTS assay to identify small molecule antagonists of the androgen receptor (AR) signaling pathway using the MDA cell line - cell viability counter screen (AID 743041; note: nearly all actives have a fitted effect of over 45% in size). Put shortly: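 In this qHTS counter assay, fluorescence intensity after CellTiter-Fluor addition indicated viability of MDA-kb2 AR-luc cells given compounds and R1881 for 16 h at 37C.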
Assay [20] in a line: qHTS assay to identify small molecule antagonists of the androgen receptor (AR) signaling pathway - cell viability counter screen (AID 743033; note: nearly all actives have a fitted effect of over 45% in size).

Potency, outcome and max activation data for six compounds are collected here from PubChem BioAssay (Tox21).

A number with no mark means an inactive call. Activity calls are given as the source filed them. Unless noted, calls come from the whole dose curve; as a rule, active = well fitted curve in the direction sought with a large enough effect in the repeat runs; inconclusive = weak or mixed curves; inactive = no such curve, though single readings can be large; an effect the other way counts as inactive or inconclusive.
% is set by controls: 0 for no effect and ±100 for the full control effect.

Sequence of Nuclear receptor subfamily 1 group I member 2 (Rattus norvegicus) (Q9R1A7 whole entry, looked up): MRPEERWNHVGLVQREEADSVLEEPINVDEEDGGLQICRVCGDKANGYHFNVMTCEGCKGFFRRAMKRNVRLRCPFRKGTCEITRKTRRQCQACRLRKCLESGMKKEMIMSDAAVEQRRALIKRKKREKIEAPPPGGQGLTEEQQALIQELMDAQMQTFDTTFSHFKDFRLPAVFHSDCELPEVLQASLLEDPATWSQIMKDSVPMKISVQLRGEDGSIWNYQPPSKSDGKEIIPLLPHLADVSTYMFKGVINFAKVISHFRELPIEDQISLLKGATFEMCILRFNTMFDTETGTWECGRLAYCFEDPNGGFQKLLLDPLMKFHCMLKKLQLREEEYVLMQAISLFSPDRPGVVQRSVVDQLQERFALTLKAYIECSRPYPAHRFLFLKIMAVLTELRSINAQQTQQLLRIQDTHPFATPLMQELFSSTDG
Sequence of Glucocorticoid receptor (Homo sapiens) (P04150 whole entry, looked up): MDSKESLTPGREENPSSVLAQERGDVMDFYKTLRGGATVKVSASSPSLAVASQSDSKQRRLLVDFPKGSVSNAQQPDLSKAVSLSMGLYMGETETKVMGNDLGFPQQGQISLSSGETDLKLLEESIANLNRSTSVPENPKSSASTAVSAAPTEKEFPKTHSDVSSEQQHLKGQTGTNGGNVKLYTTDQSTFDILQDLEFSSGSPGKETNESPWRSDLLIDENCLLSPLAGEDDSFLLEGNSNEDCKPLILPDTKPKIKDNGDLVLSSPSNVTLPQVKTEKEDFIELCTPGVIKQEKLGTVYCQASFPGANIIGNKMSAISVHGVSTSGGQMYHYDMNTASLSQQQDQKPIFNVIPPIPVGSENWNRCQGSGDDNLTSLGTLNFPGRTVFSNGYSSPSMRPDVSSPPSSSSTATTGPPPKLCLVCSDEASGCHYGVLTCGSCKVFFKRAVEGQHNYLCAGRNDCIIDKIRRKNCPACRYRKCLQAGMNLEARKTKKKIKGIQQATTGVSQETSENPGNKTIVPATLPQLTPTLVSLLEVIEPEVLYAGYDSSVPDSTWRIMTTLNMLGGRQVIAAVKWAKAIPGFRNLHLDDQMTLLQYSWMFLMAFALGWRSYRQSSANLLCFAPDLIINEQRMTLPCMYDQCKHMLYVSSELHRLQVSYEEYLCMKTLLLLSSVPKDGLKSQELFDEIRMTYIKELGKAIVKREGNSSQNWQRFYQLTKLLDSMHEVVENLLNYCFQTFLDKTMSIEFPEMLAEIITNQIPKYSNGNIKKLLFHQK

`C/C(=C\c1csc(C)n1)[C@@H]1C[C@@H]2O[C@]2(C)CCC[C@H](C)[C@H](O)[C@@H](C)C(=O)C(C)(C)[C@@H](O)CC(=O)O1`: the Potency result in assay [1], in assay [2], in [4], in [5], in assay [9] and in assay [10] was “inactive” in each case. Besides, the Potency result in assay [12] was “inactive”. For the same compound, in assay [3], the compound was called inactive. Moreover, the Potency in assay [6] was 0.0019 µM (active); in [7], 0.0024 µM (active); in assay [8], 0.0038 µM (active); in assay [11] it was 10 µM (active); in assay [13], 7.94 µM (active).

`NCC[C@H](O)C(=O)N[C@@H]1C[C@H](N)[C@@H](O[C@H]2O[C@H](CN)[C@@H](O)[C@H](O)[C@H]2N)[C@H](O[C@@H]2O[C@H](CO)[C@@H](O)[C@H]2O)[C@H]1O`: the Potency entry in assay [1], in assay [2], in [4], in assay [6], in assay [7] and in [8] was “inactive” each time. Moreover, the Potency result in assay [15], in assay [9], in [16], in assay [17], in [10] and in assay [12] was “inactive” each time. Besides, in assay [13], the Potency entry was “inactive”. Besides, the compound was classed as inactive in assay [3] and in [14]. In assay [11], the max activation was -1.3%.

Take `C=CC[C@]1(O)CC[C@H]2[C@@H]3CCC4=CCCC[C@@H]4[C@H]3CC[C@@]21C`: the Potency result in assay [18], in assay [1], in [2], in assay [4], in assay [5] and in assay [6] was “inactive” throughout. Moreover, the Potency result in assay [7], in [10] and in assay [12] was “inactive” throughout. Besides, the result in assay [3] and in assay [14] was inactive. The Potency in [15] was 0.952 µM [inconclusive] (active); in assay [9], 0.376 µM (active). The max activation in [11] was 1.23%.

Regarding `O=C(OCCN1CCCCC1)C(O)(c1ccccc1)c1ccccc1`, the Potency result in assay [2], in assay [4], in [6], in assay [7], in assay [19] and in assay [8] was “inactive” throughout. Moreover, the Potency entry in [15], in [9], in assay [16], in [17], in assay [10] and in [12] was “inactive” throughout. For the same compound, the Potency entry in assay [13] was “inactive”. In addition, the call in assay [14] was inactive. Besides, in [11], the max activation was -1.73%.

`O[C@H]1[C@H]2[C@H](O)CCCN2C[C@H]1O`: the Potency entry in [1], in [4], in assay [5], in assay [6], in [20] and in [19] was “inactive” each time. Moreover, the Potency entry in assay [8], in [15], in [9], in [16], in assay [17] and in assay [10] was “inactive” each time. Also, the Potency result in assay [12] and in assay [13] was “inactive” each time. In assay [3], the compound was classed as inactive. For the same compound, in [11], the max activation was -2.82%.

With `CC(C)CCC(=O)O[C@H]1CC[C@H]2[C@@H]3CCC4=CC(=O)CC[C@]4(C)[C@H]3CC[C@]12C`, the Potency entry in assay [2], in assay [5], in assay [7], in assay [20], in assay [19] and in assay [16] was “inactive” each time. In addition, the Potency result in [17], in assay [10], in assay [12] and in [13] was “inactive” each time. For the same compound, the outcome in [3] and in [14] was inactive. The Potency is 7.5 µM (active) in assay [6], 33.5 µM (active) in assay [8], 4.77 µM [inconclusive] (active) in [15] and 0.0668 µM (active) in [9]. Also, the max activation in [11] was 2.99%.
